Records with an inconclusive call do not appear. Calls of active or inactive are those of the source. Calls follow the shape of the dose curve; as a rule, active = well fitted curve in the direction sought with a large enough effect; inconclusive = small, poorly fitted or top-dose-only effect, or another doubt; inactive = no such curve, though single readings can be large; an effect the other way counts as inactive or inconclusive.
Assays:
[1] = qHTS for Activators of Parkin Expression: LOPAC Validation Assay (NLuc Reporter) (AID 720572;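 also: 0% = DMSO and 100% = positive control compound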)
Summary of the method: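 Cells harboring the Parkin-promoter coincidence reporter were treated for 24 h at seven concentrations. NLuc output was measured sequentially after the FLuc channel and scaled between DMSO and positive control values.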

[2] = biological target: T1, Hexokinase-4 (Homo sapiens) + Glucokinase regulatory protein (Homo sapiens) (UniProt P35557+Q14397); assay: qHTS assay for inhibitors of recombinant human GCK-GKRP interaction: Diaphorase-coupled assay (AID 743205)
Summary of the method: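 Inhibitors of the GCK–GKRP complex relieve GKRP suppression of GCK, detected through a G6PDH–diaphorase cascade reducing resazurin. Human GST-GCK and FLAG-GKRP are used at 10 nM with 5 mM glucose and 0.4 mM ATP.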

[3] = biological target: T1, Hexokinase-4 (Homo sapiens) + Glucokinase regulatory protein (Homo sapiens); assay: qHTS assay for inhibitors of recombinant human GCK-GKRP interaction: ADP-Glo assay (AID 743206);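 also: plate controls were DMSO plus enzyme for no effect and no enzyme for full effect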
Summary of the method: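 Pin-transferred compounds meet a 15 nM GST-GCK/15 nM FLAG-GKRP/2 uM S6P mix (dispense concentrations). ATP is then added to 0.4 mM final with 5 mM glucose, and the reaction runs 60 min at room temperature. ADP is quantified luminescently.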

[4] = qHTS Assay for Identifying Gametocytocidal Compounds (AID 743244);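 also: % is scaled to controls: 0 for no effect and ±100 for the full control effect; actives lower the fluorescent signal which means gametocytes are killed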; details: P. falciparum 3D7 stage III-V gametocytes, alamarBlue, 72 h; max response: active compounds read low
Summary of the method: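 Stage III-V P. falciparum 3D7 gametocytes, 20,000 per well, were exposed to compounds for 72 h at 37C, 5% CO2. AlamarBlue was then added for 24 h and viability was read as fluorescence at Ex 525/Em 598 nm.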

[5] = NS1 protein of Zika virus - qHTS assay to identify small molecule inhibitors in human HEK 293 cells (AID 1347053);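 also: series mostly up to about 46 µM; plate controls were infected untreated cells for no effect and uninfected cells for full effect; nearly all actives have a fitted effect of over 55% in size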
Summary of the method: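 Compound-treated (1 h pre-infection) HEK 293 cells infected with ZIKV MR766, MOI = 0.5; after 24 h at 37 C, NS1 read by TR-FRET; data normalized to uninfected and infected controls.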

[6] = biological target: Tyrosine-protein phosphatase non-receptor type substrate 1 (Homo sapiens) + Leukocyte surface antigen CD47 (Homo sapiens) (UniProt P78324+Q08722); assay: CD47-SIRPalpha protein protein interaction - Alpha assay qHTS validation (AID 1347059);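 also: bead proximity luminescence from CD47 binding SIRPalpha after compound preincubation with SIRPalpha; % is scaled to controls: 0 for no effect and ±100 for the full control effect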
Summary of the method: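 In PBS (pH 7.4) with 0.05% IGEPAL CA-630, compound is preincubated with biotin-Avi-SIRPalpha ectodomain before His-CD47 ectodomain and affinity beads are added. Light-protected room-temperature incubations; AlphaScreen readout.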

[7] = biological target: Parathyroid hormone/parathyroid hormone-related peptide receptor (Homo sapiens) (UniProt Q03431); assay: qHTS for PTHR1 Agonists: Optimization Screen against the NCGC LOPAC library (AID 1347079);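 also: GloSensor cAMP luminescence in HEK-293 GP2 cells expressing human PTHR1 with IBMX; 0% is about no effect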
Summary of the method: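 Signal increase flags agonism. GP2 cells, derived from HEK-293, express human PTHR1 and a GloSensor cAMP construct.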

[8] = biological target: N-terminal Xaa-Pro-Lys N-methyltransferase 1 (Homo sapiens) (UniProt Q9BV86); assay: qHTS Assay for Inhibitors of N-terminal methyltransferase 1 (NTMT1): LOPAC validation of the NTMT1 SAHH-coupled ThioGlo3 Assay (AID 1347143);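 also: SAH from peptide methylation measured as thiol fluorescence via SAHH coupling and ThioGlo3; potency is read from the fitted curve at half-maximal effect; nearly all actives have a fitted effect of over 70% in size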
Summary of the method: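 In this qHTS pilot against the LOPAC set, 125nM NTMT1 met compounds tested at multiple concentrations, and fluorescence was normalized to background.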

[9] = test system: Zika virus NS2B-NS3 protease (unlinked); assay: Optimization of GU AMC qHTS for Zika virus inhibitors: Unlinked NS2B-NS3 protease assay (AID 1347151); also: potency is read from the fitted curve at half-maximal effect; nearly all actives have a fitted effect of over 80% in size
Summary of the method: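 Percent inhibition is derived from the 15-min change in AMC fluorescence, normalized against no-inhibitor and no-enzyme controls, then fitted to a 4-parameter Hill curve. Aprotinin was the intraplate control.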

[10] = qHTS to identify inhibitors of the type 1 interferon - major histocompatibility complex class I in skeletal muscle: primary screen against the NCATS LOPAC collection (AID 1347405);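 also: human myoblasts with HiBiT tag on endogenous HLA-B stimulated by IFN-beta; lytic HiBiT luminescence reporting HLA-B protein level; % is scaled to controls: 0 for no effect and ±100 for the full control effect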
Summary of the method: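 HLA-B HiBiT myoblasts, IFN-b 4 ng/ml, dexamethasone-free medium; compounds 7-pt 1:4.3 titration, top 46 uM final; 24 h at 37 C; Nano-Glo HiBiT lytic reagent, 10 min RT, luminescence.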

[11] = qHTS for inhibitors of adenylyl cyclases using a fission yeast platform: a pilot screen against the NCATS LOPAC library (AID 1347410);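 also: plate controls were DMSO vehicle for no effect and DPI positive control for full effect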
Summary of the method: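 Growth medium went into the plates first, then compounds were pinned (final up to 57 µM), then CHP2027 yeast were added. Plates were incubated overnight (18 h) at 30C in the dark, and GFP was measured by laser scanning cytometry.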

[12] = Validation qHTS assay for inhibitors of Activation Induced Cytidine Deaminase (AID): UDG Counterscreen signal (AID 1347427); also: 0% is about no effect
Summary of the method: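 Fluorescence at 560 nm excitation, 665 nm emission reports UDG signal after 250 mM NaOH (2x) addition and 30 min. Enzymes (AID 1 uM, UDG 2 U/mL, at 4/3x) preincubated 10 min with compound, then 4 h with 4x 250 nM DJC20/DJC23 substrate at room temperature.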

[13] = biological target: Single-stranded DNA cytosine deaminase (Homo sapiens) (UniProt Q9GZX7); assay: Validation qHTS assay for inhibitors of Activation Induced Cytidine Deaminase (AID): AID signal (AID 1347429); also: % is scaled to controls: 0 for no effect and ±100 for the full control effect
Summary of the method: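 AID+UDG coupled FRET deamination; cpds up to 114 uM final; DJC20/DJC23 substrate, 4 hr RT; NaOH stop, 30 min RT; read Ex 540/Em 590.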

[14] = Primary qHTS for inhibitors of La Crosse Virus (LACV) - induced cell death in SH-SY5Y cells (AID 1508616);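 also: top concentration of the series differs between compounds; 0% = infected DMSO wells and 100% = uninfected DMSO wells; higher means more rescue of cells from virus-induced death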
Summary of the method: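 Cytopathicity rescue screen: compounds pinned onto SH-SY5Y cells, which are then infected with LACV (MOI 0.01) and held 6 days at 37C. Percent activity is scaled between infected DMSO control and uninfected DMSO control.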

[15] = biological target: Calcium and integrin-binding protein 1 (Homo sapiens) (UniProt Q99828); assay: Validation qHTS for Identification of Calcium Integrin Binding protein 1 (CIB1) Competitor (AID 1508618); also: % is scaled to controls: 0 for no effect and ±100 for the full control effect
Summary of the method: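 In this qHTS validation, the LOPAC set (up to 114 uM) was tested for blocking CIB1 binding to a fluorescein-tagged alphaIIb peptide, with FP detection at 480/540 nm.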

[16] = Primary qHTS for small molecule stabilizers of the endoplasmic reticulum resident proteome: Secreted ER Calcium Modulated Protein (SERCaMP) assay (AID 1508630); also: % is scaled to controls: 0 for no effect and ±100 for the full control effect
Summary of the method: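 The SH-SY5Y reporter protocol was run at 3 concentrations up to 38.3 uM (primary) or 11 concentrations (follow-up): 16 h compound, 100 nM thapsigargin for 4 h, then extracellular luciferase luminescence.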

[17] = biological target: Rap guanine nucleotide exchange factor 3 (Homo sapiens) (UniProt O95398); assay: Confirmatory qHTS for agonist of cAMP-regulated guanine nucleotide exchange factor 3 (EPAC1) (AID 1645881);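 also: EPAC1 catalysed release of BODIPY-GDP from Rap1B seen as fluorescence loss; 100% = effect of cAMP agonist control; nearly all actives have a fitted effect of over 75% in size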
[18] = biological target: Rap guanine nucleotide exchange factor 4 (Homo sapiens) (UniProt Q8WZA2); assay: Confirmatory qHTS for agonist of cAMP-regulated guanine nucleotide exchange factor 4 (EPAC2) (AID 1645884);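 also: nucleotide exchange releases bodipy-GDP from Rap1 and this lowers its fluorescence; % is scaled to controls: 0 for no effect and ±100 for the full control effect; nearly all actives have a fitted effect of over 65% in size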
[19] = biological target: Rap guanine nucleotide exchange factor 4 (Homo sapiens) (UniProt Q8WZA2); assay: Confirmatory qHTS for antagonist of cAMP-regulated guanine nucleotide exchange factor 4 (EPAC2) (AID 1645885); also: % is scaled to controls: 0 for no effect and ±100 for the full control effect; nearly all actives have a fitted effect of over 25% in size
[20] = biological target: Metallo-beta-lactamase type 2 (Klebsiella pneumoniae) (UniProt C7C422); assay: qHTS to identify inhibitors of the New Delhi Metallo-beta-lactamase (NDM): assay validation screen against the NCATS LOPAC Collection (AID 1794843)
Summary of the method: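 Nitrocefin hydrolysis (50 uM substrate stock) by NDM-1, 2 nM final, was followed by 485 nm absorbance after compound preincubation; buffer was 50 mM HEPES pH 7.0, 1 uM ZnSO4, 0.01% Tween20.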

[21] = biological target: Glutathione peroxidase 1 (Homo sapiens) (UniProt P07203); assay: Primary qHTS Assay for Inhibitors of Recombinant Selenoprotein Glutathione Peroxidase 1 (GPX1) (AID 1845191); also: % is scaled to controls: 0 for no effect and ±100 for the full control effect; nearly all actives have a fitted effect of over 65% in size
Summary of the method: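 GPX1 10 nM, GR 100 nM, GSH 1 mM, NADPH 0.5 mM, CHP 0.5 mM (final). 30-min cpd preincubation, RT. Ex340/Em450 read t=0, t=15 min.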

[22] = biological target: Phospholipid hydroperoxide glutathione peroxidase GPX4 (Homo sapiens) (UniProt P36969); assay: Primary qHTS Assay for Inhibitors of Recombinant Selenoprotein Glutathione Peroxidase 4 (GPX4) (AID 1845192); details: outcome: dose series up to 50 µM unless noted; also: series mostly up to about 50 µM; % is scaled to controls: 0 for no effect and ±100 for the full control effect; nearly all actives have a fitted effect of over 65% in size
Summary of the method: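 qHTS, GR-coupled: GPX4 200 nM + cpd 30 min RT → GSH 1 mM, NADPH 0.5 mM, GR 100 nM → CHP 0.5 mM start; fluor 340/450 at t0 and t15 min; no-enzyme wells as control.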

Chain of Rap guanine nucleotide exchange factor 4 (Homo sapiens) (Q8WZA2 whole entry, looked up): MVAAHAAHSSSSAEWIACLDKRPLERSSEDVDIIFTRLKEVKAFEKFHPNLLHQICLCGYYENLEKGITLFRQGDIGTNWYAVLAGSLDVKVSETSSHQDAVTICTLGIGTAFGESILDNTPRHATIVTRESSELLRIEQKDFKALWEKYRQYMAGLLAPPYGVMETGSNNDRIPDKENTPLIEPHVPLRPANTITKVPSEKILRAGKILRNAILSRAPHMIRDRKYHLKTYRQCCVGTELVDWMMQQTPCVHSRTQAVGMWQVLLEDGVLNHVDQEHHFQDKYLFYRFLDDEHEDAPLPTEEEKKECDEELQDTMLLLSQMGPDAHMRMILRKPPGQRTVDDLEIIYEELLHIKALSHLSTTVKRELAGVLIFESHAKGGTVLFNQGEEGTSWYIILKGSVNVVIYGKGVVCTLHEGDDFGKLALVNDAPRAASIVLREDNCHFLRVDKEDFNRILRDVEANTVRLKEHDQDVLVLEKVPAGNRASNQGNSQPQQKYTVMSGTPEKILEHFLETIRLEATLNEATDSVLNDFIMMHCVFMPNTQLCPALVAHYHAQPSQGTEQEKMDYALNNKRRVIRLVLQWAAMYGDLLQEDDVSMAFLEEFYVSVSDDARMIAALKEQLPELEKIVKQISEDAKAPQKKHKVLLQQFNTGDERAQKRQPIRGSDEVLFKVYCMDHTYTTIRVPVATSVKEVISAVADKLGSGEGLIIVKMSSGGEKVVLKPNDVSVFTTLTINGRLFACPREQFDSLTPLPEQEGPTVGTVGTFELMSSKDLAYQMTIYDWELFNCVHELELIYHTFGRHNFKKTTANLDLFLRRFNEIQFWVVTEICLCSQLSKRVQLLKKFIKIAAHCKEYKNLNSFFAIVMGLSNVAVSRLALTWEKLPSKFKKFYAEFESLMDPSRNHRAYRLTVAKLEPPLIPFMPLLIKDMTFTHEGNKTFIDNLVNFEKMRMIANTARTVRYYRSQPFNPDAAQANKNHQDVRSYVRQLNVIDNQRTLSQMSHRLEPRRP
T1 sequence (P35557 whole entry, looked up): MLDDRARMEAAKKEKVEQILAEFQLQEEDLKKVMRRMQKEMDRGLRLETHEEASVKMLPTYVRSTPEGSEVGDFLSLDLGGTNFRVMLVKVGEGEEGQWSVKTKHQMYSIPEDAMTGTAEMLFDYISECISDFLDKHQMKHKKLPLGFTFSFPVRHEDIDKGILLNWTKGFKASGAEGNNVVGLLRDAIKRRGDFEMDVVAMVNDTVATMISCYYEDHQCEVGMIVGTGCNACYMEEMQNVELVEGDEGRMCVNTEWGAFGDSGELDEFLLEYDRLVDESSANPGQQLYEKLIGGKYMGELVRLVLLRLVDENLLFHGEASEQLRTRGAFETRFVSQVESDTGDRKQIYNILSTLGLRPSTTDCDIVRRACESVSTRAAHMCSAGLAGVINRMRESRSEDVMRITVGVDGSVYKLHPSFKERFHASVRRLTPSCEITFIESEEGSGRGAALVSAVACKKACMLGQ
T1 sequence (Q14397 whole entry, looked up): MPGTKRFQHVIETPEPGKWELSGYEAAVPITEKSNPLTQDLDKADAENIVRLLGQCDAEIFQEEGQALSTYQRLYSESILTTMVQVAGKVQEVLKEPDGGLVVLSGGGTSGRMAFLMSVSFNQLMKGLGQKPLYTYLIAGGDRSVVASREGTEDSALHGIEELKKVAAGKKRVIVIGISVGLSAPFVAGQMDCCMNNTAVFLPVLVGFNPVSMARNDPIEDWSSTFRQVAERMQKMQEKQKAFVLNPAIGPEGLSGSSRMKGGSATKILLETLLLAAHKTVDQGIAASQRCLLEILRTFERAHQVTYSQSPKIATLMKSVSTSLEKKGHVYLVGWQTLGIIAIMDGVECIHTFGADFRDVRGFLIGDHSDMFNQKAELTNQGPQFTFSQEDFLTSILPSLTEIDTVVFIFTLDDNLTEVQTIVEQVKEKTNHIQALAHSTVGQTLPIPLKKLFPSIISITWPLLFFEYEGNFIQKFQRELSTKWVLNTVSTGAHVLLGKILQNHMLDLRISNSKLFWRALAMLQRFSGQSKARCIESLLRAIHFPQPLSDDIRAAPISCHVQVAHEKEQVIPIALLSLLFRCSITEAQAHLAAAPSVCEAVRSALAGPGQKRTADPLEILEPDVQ
Chain of Glutathione peroxidase 1 (Homo sapiens) (P07203 whole entry, looked up): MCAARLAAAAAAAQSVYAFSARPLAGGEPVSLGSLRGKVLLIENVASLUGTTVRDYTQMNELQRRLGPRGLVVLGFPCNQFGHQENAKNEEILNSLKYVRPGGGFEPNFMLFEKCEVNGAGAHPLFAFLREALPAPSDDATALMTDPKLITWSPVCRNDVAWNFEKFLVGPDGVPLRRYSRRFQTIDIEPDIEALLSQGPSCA
Chain of Phospholipid hydroperoxide glutathione peroxidase GPX4 (Homo sapiens) (P36969 whole entry, looked up): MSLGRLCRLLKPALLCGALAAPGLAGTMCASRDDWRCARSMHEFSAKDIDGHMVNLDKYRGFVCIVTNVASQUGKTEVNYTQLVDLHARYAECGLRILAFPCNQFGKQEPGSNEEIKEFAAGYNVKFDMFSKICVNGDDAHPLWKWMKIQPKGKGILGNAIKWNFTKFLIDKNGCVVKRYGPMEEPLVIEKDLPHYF
Chain of Metallo-beta-lactamase type 2 (Klebsiella pneumoniae) (C7C422 whole entry, looked up): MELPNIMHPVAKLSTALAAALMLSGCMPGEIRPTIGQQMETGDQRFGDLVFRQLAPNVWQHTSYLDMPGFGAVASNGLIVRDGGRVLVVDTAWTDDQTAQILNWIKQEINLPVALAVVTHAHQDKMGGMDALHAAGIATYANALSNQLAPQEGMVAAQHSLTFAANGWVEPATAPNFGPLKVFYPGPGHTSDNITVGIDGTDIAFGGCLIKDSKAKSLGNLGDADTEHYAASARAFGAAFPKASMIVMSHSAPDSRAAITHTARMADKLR
Chain of Tyrosine-protein phosphatase non-receptor type substrate 1 (Homo sapiens) + Leukocyte surface antigen CD47 (Homo sapiens) (P78324 whole entry, looked up, the tested form may be a part): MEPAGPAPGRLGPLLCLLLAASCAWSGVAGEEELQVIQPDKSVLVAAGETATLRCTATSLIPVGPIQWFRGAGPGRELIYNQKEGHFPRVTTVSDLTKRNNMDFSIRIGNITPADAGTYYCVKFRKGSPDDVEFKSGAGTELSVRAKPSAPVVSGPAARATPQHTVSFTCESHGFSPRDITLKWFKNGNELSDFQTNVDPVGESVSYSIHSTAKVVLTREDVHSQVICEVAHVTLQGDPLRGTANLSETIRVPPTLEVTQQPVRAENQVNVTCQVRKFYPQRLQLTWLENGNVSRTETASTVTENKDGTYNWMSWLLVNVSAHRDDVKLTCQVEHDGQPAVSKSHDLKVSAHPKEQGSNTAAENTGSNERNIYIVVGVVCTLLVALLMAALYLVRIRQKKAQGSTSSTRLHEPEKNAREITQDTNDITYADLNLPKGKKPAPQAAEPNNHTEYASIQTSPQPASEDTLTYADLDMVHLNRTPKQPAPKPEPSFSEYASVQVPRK
Chain of Tyrosine-protein phosphatase non-receptor type substrate 1 (Homo sapiens) + Leukocyte surface antigen CD47 (Homo sapiens) (Q08722 whole entry, looked up, the tested form may be a part): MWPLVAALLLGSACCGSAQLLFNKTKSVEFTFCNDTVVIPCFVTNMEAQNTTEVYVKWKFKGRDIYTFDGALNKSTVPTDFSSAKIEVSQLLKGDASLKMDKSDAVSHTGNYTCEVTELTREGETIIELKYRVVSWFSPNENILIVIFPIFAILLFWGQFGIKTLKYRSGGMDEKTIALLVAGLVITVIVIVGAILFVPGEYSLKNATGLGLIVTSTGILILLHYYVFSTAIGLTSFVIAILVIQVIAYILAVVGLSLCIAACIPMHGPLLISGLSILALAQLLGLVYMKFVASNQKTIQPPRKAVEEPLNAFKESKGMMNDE
Chain of Calcium and integrin-binding protein 1 (Homo sapiens) (Q99828 whole entry, looked up): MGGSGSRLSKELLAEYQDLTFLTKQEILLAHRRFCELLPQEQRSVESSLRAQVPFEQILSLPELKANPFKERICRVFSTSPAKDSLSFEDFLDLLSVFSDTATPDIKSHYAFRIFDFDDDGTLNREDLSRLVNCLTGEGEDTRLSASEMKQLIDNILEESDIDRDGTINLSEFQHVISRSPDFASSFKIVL
Chain of Rap guanine nucleotide exchange factor 3 (Homo sapiens) (O95398 whole entry, looked up): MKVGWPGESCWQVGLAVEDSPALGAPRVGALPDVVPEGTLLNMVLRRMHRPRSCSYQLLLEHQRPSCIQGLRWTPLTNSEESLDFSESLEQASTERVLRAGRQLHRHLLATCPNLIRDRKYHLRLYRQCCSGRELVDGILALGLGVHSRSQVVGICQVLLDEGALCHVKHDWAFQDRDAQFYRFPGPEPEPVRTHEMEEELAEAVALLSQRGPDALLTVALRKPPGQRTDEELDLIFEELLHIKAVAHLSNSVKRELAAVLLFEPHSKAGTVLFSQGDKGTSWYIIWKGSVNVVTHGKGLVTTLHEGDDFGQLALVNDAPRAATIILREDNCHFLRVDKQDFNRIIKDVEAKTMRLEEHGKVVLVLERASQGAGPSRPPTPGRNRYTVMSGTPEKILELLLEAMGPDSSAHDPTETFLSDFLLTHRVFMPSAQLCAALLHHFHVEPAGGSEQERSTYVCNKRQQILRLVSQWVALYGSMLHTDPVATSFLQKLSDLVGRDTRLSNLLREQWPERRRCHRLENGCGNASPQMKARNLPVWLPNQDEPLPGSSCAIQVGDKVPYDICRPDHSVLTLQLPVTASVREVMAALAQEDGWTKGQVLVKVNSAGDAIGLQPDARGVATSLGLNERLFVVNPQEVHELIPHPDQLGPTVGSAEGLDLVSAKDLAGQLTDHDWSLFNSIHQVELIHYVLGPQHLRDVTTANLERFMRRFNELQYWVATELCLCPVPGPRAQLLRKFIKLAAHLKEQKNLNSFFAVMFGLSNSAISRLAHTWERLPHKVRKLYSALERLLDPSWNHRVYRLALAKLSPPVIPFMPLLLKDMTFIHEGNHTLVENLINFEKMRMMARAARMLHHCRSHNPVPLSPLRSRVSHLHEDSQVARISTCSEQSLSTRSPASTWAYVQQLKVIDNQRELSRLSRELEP
Chain of N-terminal Xaa-Pro-Lys N-methyltransferase 1 (Homo sapiens) (Q9BV86 whole entry, looked up): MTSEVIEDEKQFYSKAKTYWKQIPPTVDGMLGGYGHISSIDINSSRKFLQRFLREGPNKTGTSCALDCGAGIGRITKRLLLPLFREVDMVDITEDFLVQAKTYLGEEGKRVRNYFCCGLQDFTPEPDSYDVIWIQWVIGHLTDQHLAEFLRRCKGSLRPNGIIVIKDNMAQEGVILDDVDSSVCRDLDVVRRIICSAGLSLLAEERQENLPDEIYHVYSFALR

N#C/C(=C\c1ccc(O)c(O)c1)C(=O)Nc1ccccc1
inactive: outcome [1] | outcome [2] | outcome [3] | max response [4] 12.5% | outcome [5] | Potency [6] | outcome [7] | Potency [10] | outcome [11] | outcome [12] | Potency [13] | outcome [14] | outcome [15] | Potency [16] | outcome [17] | outcome [18] | Potency [19] | Potency [20] | Potency [21] | Potency [22]
active: Potency [8] 39.8 µM | Potency [9] 3.36 µM

From PubChem BioAssay (NCATS)
